# A selection: hits, their analogues and other compounds. The true share with any hit is near 2.4%.
# LT uptake inh: qHTS Assay for Anthrax Lethal Toxin Internalization | Cells, anthrax lethal toxin internalization, FRET ratio (460/530) | Potency, µM (doses to about 40 µM), for the others: at the top dose activity change, negative = inhibition, hits mostly inhibitors | 0.67% of 70,000 active; further: on the % scale 0 is the no-effect control and ±100 the full control effect; nearly all actives have a fitted effect of over 50% in size
# AmpC det inh: Promiscuous and Specific Inhibitors of AmpC Beta-Lactamase (assay with detergent); purified AmpC, nitrocefin hydrolysis with detergent; P00811; Potency, µM (highest dose often 28.7 µM), without a hit: at the highest dose activity change, negative = inhibition; 0.09% of 71,000 active; active means well fitted curve in the direction sought with a large enough effect; inconclusive means small, poorly fitted or top-dose-only effect; further: on the % scale 0 is the no-effect control and ±100 the full control effect
# Target sequence (P00811 whole entry, looked up): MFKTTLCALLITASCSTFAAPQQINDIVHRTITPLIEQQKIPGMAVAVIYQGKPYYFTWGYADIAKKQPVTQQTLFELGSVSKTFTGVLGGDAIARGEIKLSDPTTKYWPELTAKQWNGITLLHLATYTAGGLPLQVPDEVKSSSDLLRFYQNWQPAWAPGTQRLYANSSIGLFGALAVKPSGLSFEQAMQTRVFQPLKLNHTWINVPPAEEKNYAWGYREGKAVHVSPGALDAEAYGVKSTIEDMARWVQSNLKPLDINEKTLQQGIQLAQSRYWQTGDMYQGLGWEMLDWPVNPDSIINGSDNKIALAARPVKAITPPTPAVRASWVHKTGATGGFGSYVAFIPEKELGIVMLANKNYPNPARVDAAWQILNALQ
#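 E. coli AmpC (5.3 nM) in 20 mM phosphate pH 7.0 with 0.01% Triton X-100, preincubated 15 min RT with compound; nitrocefin (2 uL of 800 uM stock) hydrolysis followed by 480 nm absorbance every 20 s over 4 min.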
# AmpC nodet inh: Promiscuous and Specific Inhibitors of AmpC Beta-Lactamase (assay without detergent); P00811; AmpC nitrocefin hydrolysis, absorbance 480 nm, no detergent; Potency, µM (top dose mostly 28.7 µM), without a hit: at the top dose activity change, negative = inhibition; 1.8% of 71,000 active; AID 585, 2007; further: % of control where 0% means no effect
#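 AmpC, 20 mM phosphate pH 7.0; 15 min cpd preinc, RT; start with nitrocefin (800 uM stock); A480 kinetic read, 20 s intervals, 4 min. No-enzyme wells = negative control.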
# Prx2 Sm inh: Schistosoma Mansoni Peroxiredoxins (Prx2) | Schistosoma mansoni peroxiredoxin 2 (Prx2) | S. mansoni Prx2 activity coupled to TGR/GSH (TGR is thioredoxin glutathione reductase), NADPH fluorescence loss, qHTS | Potency, µM | 0.07% of 65,000 active | AID 448, 2006
#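 Enzyme mix: 100 uM NADPH, 25 nM TGR, 700 uM GSH, 50 nM Prx2 in 100 mM phosphate pH 7.4, 10 mM EDTA, 0.01% Tween-20. 15 min RT with compound; NADPH/GSH added, H2O2 starts reaction; NADPH fluorescence read 8 min.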
# The depositor's hits bear a star; i = inactive; ? = inconclusive; . = no result shown; [ ] = dose if it differs, or a comment. Unless noted, the call rests on the fitted dose curve. Potency means the concentration at half of the fitted maximal effect.
SMILES,LT uptake inh,AmpC det inh,AmpC nodet inh,Prx2 Sm inh
COc1ccc(C)cc1NC(=O)c1ccoc1C,7%,2%,2%,.
CCCCN(C)C(=O)c1ccc(CS(=O)(=O)c2ccccc2C)o1,-7%,12%,4µM*[single pt active],>57
C/C=C(\C)C(=O)O[C@@H]1C(C)=C2[C@H]([C@@H]1OC(=O)CCCCCCC)[C@@](C)(OC(C)=O)C[C@@H](OC(=O)CCC)[C@@]1(O)[C@H]2OC(=O)[C@]1(C)O,?,-9%,142%,>57
CCC(C)c1ccc2oc(-c3ccc(NC(=O)c4ncn[nH]4)cc3)nc2c1 (configuration not stated),?,-5%,13µM*[single pt active],>57
O=C(COc1ccc2ccccc2c1Br)N1CCN(c2ccccn2)CC1,13µM*,0%,64%,>57
O=c1c(O)c(-c2ccc(O)cc2)oc2ccc(O)cc12,-20%,-2%,16µM*[single pt active],i
CC(C)CNc1oc(-c2ccc(F)cc2)nc1C#N,?,6%,4µM*[single pt active],>57
Cn1cc(C(=O)c2ccccc2)c2ccccc21,-23%,10%,4µM*[single pt active],>57
O=C(CSc1nnc(CNc2ccccc2)o1)N1CCc2ccccc21,1%,0%,16µM*[single pt active],>57
CCN1CCN(CC(O)COc2ccc(C(C)=O)cc2)CC1 (configuration not stated),-4%,14%,4µM*[single pt active],>57
COc1ccc2nc3sc(C(=O)NCc4cccs4)c(N)c3cc2c1,2%,28%,13µM*,>57
COc1ccc(C(=O)N2CCC3(CC2)CCN(c2cccc(-c4ccccc4)c2)CC3)cc1,?,-4%,90%,>57
O=C(O)c1cc[c]([Hg][S]c2ncnc3nc[nH]c23)cc1,-5%[8 µM],-7%[5.75 µM],-2%[5.75 µM],0.86*
CCN(CCCNC(=O)Cn1ncc2c(=O)oc3ccccc3c21)c1cccc(C)c1,-16%,12%,2µM*[single pt active],>57
Cc1cc(C(=O)OCC(=O)Nc2cc(C)on2)c2ccccc2n1,-12%,-2%,-3%,>57
COc1ccc(S(=O)(=O)Cc2ccc(C(=O)NCc3ccccn3)o2)cc1,?,11%,4µM*[single pt active],>57
CC1=C(C(=O)OC(C)C)C(c2ccncc2)n2ncnc2N1 (configuration not stated),?,-3%,-1%,>57
CSC([N-]/N=C/c1cccc(C)n1)=[S]=[Cu].CS[C@H]([S-])[N-]/N=C/c1cccc(C)n1,?,-5%[5.75 µM],6%[5.75 µM],>11
Cc1ccc(NC(=O)CSc2nnc(Cn3c(=O)sc4ccccc43)n2C)cc1,-9%,14%,23%,>57
CCCCN(CC)CCNc1c(N2CCN(C(=O)OCC)CC2)c(=O)c1=O,5%,-6%,-6%,>57
Cc1occc1C(=O)n1nnc2ccccc21,-21%,10µM*,10µM*,>57
Cc1ccccc1C,-1%,6%,-11%,.
O=C1C(Cl)=C(Cl)C(=O)C(Cl)=C1Cl,?,-24%,13µM*,.
CCCN1CCN(C(=O)C2CCN(S(=O)(=O)c3ccc4c(c3)oc(=O)n4C)CC2)CC1,?,11%,4µM*[single pt active],>57
CCc1cc2cc(C(=O)N3CCN(Cc4ccccc4)CC3)sc2s1,13µM*,1%,76%,.
SMILES,LT uptake inh,AmpC det inh,AmpC nodet inh,Prx2 Sm inh
COc1ccccc1NC(=O)Cn1c(=O)n2nc(C)nc2c2ccccc21,-3%,7%,26%,>57
COc1cccc(C2=NOC(C(=O)N3CCc4ccccc4C3)C2)c1 (configuration not stated),?,13%,23%,>57
Cc1ccc(-c2noc(-c3ccccc3Br)n2)cc1,?,10%,-17%,.
CCOC(=O)C1CCCN(c2c(N3CCC(N4CCCCC4)CC3)c(=O)c2=O)C1 (configuration not stated),-22%,13%,4µM*[single pt active],>57
C[N+](C)(C)CCC(=O)c1cccc2ccccc12,25µM*,-3%,0%,>57
O=C(CC1CCCCC1)N1CCN(c2ccccn2)CC1,-3%,-3%,17%,>57
Cn1c(Cn2c(=O)sc3ccccc32)nnc1SCC(=O)Nc1ccc(F)cc1,-6%,10%,4µM*[single pt active],>57
Cc1cnc(CNc2ncncc2-c2ccccc2C(F)(F)F)cn1,2%,8%,20%,>57
O=S1(=O)[C@H]([C@H]2CC3c4ccccc4C2c2ccccc23)[C@@H](N2CCCCC2)[C@@H]1c1ccccc1,?,-3%[5.75 µM],-1%[5.75 µM],>57
Cc1cccc(CNc2ccnc(-c3cccc(C#N)c3)n2)c1,5µM*,-3%,29%,>57
CS(=O)(=O)Nc1cccc(-c2cncnc2Nc2ccc(F)cc2)c1,4%,6%,6%,>57
COc1cc(COc2cc(N)c(Cl)cc2C(=O)CCC2CCN(CCNS(C)(=O)=O)CC2)cc(OC)c1,?,0%,104%,>57
CCC1CCCN1Cn1cnc2c([nH]c3ccc(OC)cc32)c1=O (configuration not stated),-5%,-2%,2%,>57
Cc1ccc(-c2cc(C(=O)Nc3cc(C)on3)c3ccccc3n2)c(C)c1,?,11%,4µM*[single pt active],>57
Cc1nc(NCc2ccccc2)c2nc(-c3ccccc3)n(C(C)CN(C)C)c2n1 (configuration not stated),-26%,16%,80%,.
CC(C)OCCCNC(=O)c1cc2c(=O)n(C)c3ccccc3c2n1C,5%,14%,29%,>57
O=C(c1ccncc1)N1CCC2(CC1)CN(c1ccccc1)C2,4%,9%,52%,>57
NC(=NCCCCCCN=C(N)/N=C(\N)Nc1ccc(Cl)cc1)/N=C(\N)Nc1ccc(Cl)cc1,?,1%,2.5µM*,>57
Cn1c(C(=O)NCCN2CCCCCC2)cc2c(=O)n(C)c3ccccc3c21,1.6µM*,10%,128%,>57
COc1ccc(-c2csc(N(CC3CCCO3)C(=O)c3cccs3)n2)cc1 (configuration not stated),-26%,2%,27%,>57
CCN(CC)CCOc1ccc(Cc2ccccc2)cc1,25µM*,-1%,65%,>57
CC(=O)Nc1nc(-c2cccs2)cs1,4%,-5%,-4%,>57
COc1ccc(O[C@H]2C=C[C@@H](c3ccccc3)O[C@H]2COC(=O)CC/C(C)=N/OCC[C@@H]2C=C[C@H](OC(C)=O)[C@H](COC(C)=O)O2)cc1,-2%[8 µM],.,.,.
C=C[C@@H]1CN2CC[C@@H]1C[C@H]2[C@H](O)c1ccnc2ccccc12,-12%,-2%,-1%,>57
CCOC(=O)[C@@H]1[C@@H]2c3ccccc3-c3ccccc3[C@H]2C[C@H]1O,?,-2%[5.75 µM],34%[5.75 µM],>57
CC1CCN(CCCNC(=O)c2cc3c(=O)n(C)c4ccccc4c3n2C)CC1,6.3µM*,12%,20%,>57
OC(COc1ccc(Cl)cc1)CN1CCCCC1 (configuration not stated),-17%,1%,-2%,>57
CCOC(=O)N1CCC(NC(=O)c2ccc(CS(=O)(=O)c3ccccc3C)o2)CC1,-3%,11%,4µM*[single pt active],>57

# Source: PubChem (National Center for Advancing Translational Sciences (NCATS))
